# Measured values reported in PubChem BioAssay (NCI).
# The panel holds about 83,000 compounds, 20% with a hit somewhere; the sample as a whole holds those more often.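 Testing used 96-well plates and a 48-hour single-concentration exposure. Example: -40 means 40% of the starting cells died.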 Values without a mark were called inactive. The source made the active and inactive calls. The calls were made as follows: active = growth percent below 10; inactive = the rest.
# How the values were obtained:
# Assay in all cases: NCI-60 one-dose screen, 48 h (100 = growth as untreated, 0 = no growth, -100 = all killed)
# Settings in all cases: 10 µM unless noted
# NCI-H23 lung = system: NCI-H23 lung
# NCI-H226 lung = system: NCI-H226 lung
# NCI-H322M lung = system: NCI-H322M lung
# HOP-62 NSCLC = system: HOP-62 NSCLC
# NCI-H460 lung = system: NCI-H460 lung
# HOP-92 NSCLC = system: HOP-92 NSCLC
# NCI-H522 lung = system: NCI-H522 lung
# A549/ATCC NSCLC = system: A549/ATCC NSCLC
# 786-0 renal = system: 786-0 renal
# COLO 205 colon = system: COLO 205 colon
# DU-145 prostate = system: DU-145 prostate
# K-562 leukemia = system: K-562 leukemia
# MALME-3M melanoma = system: MALME-3M melanoma
# MDA-MB-231 breast = system: MDA-MB-231 breast
# RXF 393 renal = system: RXF 393 renal
# SF-268 CNS = system: SF-268 CNS
# SF-295 CNS = system: SF-295 CNS
# SF-539 CNS = system: SF-539 CNS
# UACC-257 melanoma = system: UACC-257 melanoma
# M14 melanoma = system: M14 melanoma
Structure (SMILES),growth (NCI-H23 lung),growth (NCI-H226 lung),growth (NCI-H322M lung),growth (HOP-62 NSCLC),growth (NCI-H460 lung),growth (HOP-92 NSCLC),growth (NCI-H522 lung),growth (A549/ATCC NSCLC),growth (786-0 renal),growth (COLO 205 colon),growth (DU-145 prostate),growth (K-562 leukemia),growth (MALME-3M melanoma),growth (MDA-MB-231 breast),growth (RXF 393 renal),growth (SF-268 CNS),growth (SF-295 CNS),growth (SF-539 CNS),growth (UACC-257 melanoma),growth (M14 melanoma)
C[C@@H]1C[C@H](N)C[C@H](c2ccncc2NC(=O)c2ccc(F)c(-c3c(F)cccc3F)n2)C1,73.3%,53.6%,71%,49.1%,62.5%,10.4%,46.4%,48.7%,56.1%,-33.4% (active),80.4%,11.4%,-20.6% (active),59.1%,23.2%,58.9%,71.9%,70.2%,-69.4% (active),-30.8% (active)
COc1cc(C2CC(c3cccc(Nc4ccnc5cc(Cl)ccc45)c3)=NN2c2ccc(Cl)cc2)cc(OC)c1OC (stereo not given),73.8%,70.6%,81.4%,76.7%,36.4%,37.5%,40.6%,57%,54.5%,80.9%,75.1%,11.2%,44.5%,67%,62.1%,51.9%,3.25% (active),43.3%,57.1%,25.4%
CC(=O)OC1Oc2cc(C)c(C)cc2-c2oc(=O)c(-c3ccc(F)cc3)cc21 (stereo not given),65.2%,102%,113%,77.8%,38%,80%,14.7%,52.5%,56.3%,79.2%,75.8%,6.83% (active),65.3%,77.7%,-1.93% (active),55.5%,80.5%,72.7%,96%,38.5%
CCCc1n(Cc2ccc3ccccc3n2)cc[n+]1Cc1ccc2ccccc2n1,13%,38%,72.1%,51.7%,34.2%,16%,22.8%,62.8%,85.3%,-43% (active),51.2%,12.8%,12.5%,17.8%,48.7%,27.8%,59.9%,31.2%,-11.5% (active),37.2%
COc1ccc([C@@H]2[C@@H](Oc3ccccc3)C(=O)N2c2cc(OC)c(OC)c(OC)c2)cc1F,16.5%,41.5%,33.4%,14%,7.22% (active),42%,-26.1% (active),13.4%,5.88% (active),-41.2% (active),9.48% (active),4.73% (active),65.5%,12.4%,3.39% (active),25.3%,3.68% (active),-21.1% (active),57.3%,5.14% (active)
Cc1c(-c2ccc(-c3ccccc3F)cc2)nc2ccc(F)cc2c1C(=O)O,54.6%,65.4%,44.5%,49.3%,10.6%,42.5%,34.3%,34.7%,23%,49.2%,42.5%,26.3%,62.8%,65.2%,37.2%,50.7%,22.8%,29%,19.8%,53.7%
Cc1nc2ccc(Nc3nc(NCCN4CCOCC4)nc(Nc4ccc(F)cc4)n3)cc2n1Cc1ccccc1,67%,72.1%,64.1%,47.8%,29.4%,30.3%,58.7%,46.3%,4.17% (active),1.19% (active),59.2%,3.04% (active),-41.7% (active),33.3%,12%,62.1%,-36.8% (active),29.8%,-65.3% (active),-38.8% (active)
Clc1ccc(Nc2ncnc3c2sc2ncccc23)cc1,3.68% (active),31.5%,45.9%,15.7%,10.3%,50.4%,31.5%,27.9%,13.6%,30.2%,20.2%,46.6%,65.6%,63.9%,32.9%,23%,19.1%,6.42% (active),41.6%,-21.5% (active)
CC(C)NC(=O)OCC#CCOC(=O)NC(C)C,99.6%,106%,86.8%,104%,108%,105%,89.1%,96.7%,102%,106%,111%,87.9%,92.6%,103%,113%,110%,82.8%,109%,105%,101%
CC(C)(C)c1ccc(Cn2c(-c3nonc3N)nc3ccccc32)cc1,70.7%,83.4%,83%,82.1%,86%,64.3%,49.3%,68.4%,80.4%,67.2%,83.3%,19.1%,82.3%,81.8%,77.8%,75.6%,71.5%,89.7%,76.8%,66.9%
CN1CCN(Cc2ccc(NC(=O)c3ccc(C#N)c(C#Cc4cnc(N)c5ncccc45)c3)cc2C(F)(F)F)CC1,96.8%,59.4%,96.7%,87.2%,21.7%,81.9%,98.4%,90.6%,-80.3% (active),77.7%,28.8%,-5.03% (active),-52% (active),-2.17% (active),41.9%,94.1%,103%,54.5%,-20.1% (active),3.5% (active)
O=C(O)Cn1ccc2ccccc21,100%,110%,100%,79.9%,103%,88.2%,77.7%,99.4%,101%,153%,119%,93.4%,96.7%,88.8%,114%,115%,113%,92.8%,113%,93.2%
Cc1ccc2oc(=O)cc(-c3nc4ccc([N+](=O)[O-])cc4[nH]3)c2c1,43.9%,66.6%,80.5%,72%,47.1%,52.7%,36%,35.2%,40.6%,67.8%,76.4%,48.7%,62.9%,64.2%,46.7%,62.1%,49.3%,54%,62.2%,64.4%
CCN(CC)CCCC(C)Nc1cnc(C(=O)Nc2ccc(Cl)c3cccnc23)cn1 (stereo not given),80.4%,39.1%,35.3%,43%,3.47% (active),38.8%,4.41% (active),23.4%,-44.2% (active),-66.7% (active),53.1%,-45.8% (active),-71.8% (active),-29.7% (active),18.7%,35.8%,63%,-73.6% (active),-33% (active),-73.1% (active)
